{"source": "PubChem BioAssay (Tox21)", "note": "Calls of active or inactive are those of the source. Where a call stands in place of a potency, no number is given. The call rests on the fitted dose curve; in most records, active means well fitted curve in the direction sought with a large enough effect in the repeat runs; inconclusive means weak or mixed curves; inactive means flat fitted curve, though single readings scatter. Potency means the concentration at half of the fitted maximal effect; tags describe the fitted curve by direction and shape or compound fluorescence and quenching.", "data": [{"experiment": "qHTS assay to test for compound auto fluorescence at 460 nm (blue) in HepG2 cells (AID 720687)", "conditions": "autofluorescence 405/460 nm, 1 h; series mostly up to 91.3 µM", "excerpt": "U.S. Tox21 Program National Center for Advancing Translational Sciences [NCATS] NIH Chemical Genomics Center [NCGC] U.S. Environmental Protection Agency [EPA] National Institutes of Environmental Health Sciences [NIEHS] National Toxicology Program [NTP] U.S. Food and Drug Administration [FDA] Tox21 Assay Overview: Compound auto fluorescence often interferes with screening of the compound library against various biological targets and signaling pathways. Some of these compounds may have fluorophoric properties. Such properties may interfere with the assay outputs resulting in false positives and/or negatives. To decrease such complications and ensure the compound activities are relevant in terms of biological response, the Tox21 10K compound library was screened for auto fluorescence. From the fluorophores used as reporter signals in our screening assays, the auto fluorescence equivalencies of compounds against three fluorophores have been evaluated: Triamterene, Fluorescein and Rose Bengal sodium for blue, green and red fluorescence, respectively. The fluorescence intensities were measured using Excitation/Emission wavelengths at 405/460nm, 485/535nm and 540/590nm for blue, green and red labels, respectively. This assay includes the blue fluorescence data.\nTox21 Assay Protocol Summary: 2,000 HepG2 cells in 5 uL of culture medium (MEM containing 10% FBS) per well were dispensed into black wall/clear bottom 1536-well plates using a Multidrop Combi Dispenser (ThermoFisher Scientific, Waltham, MA). The assay plates were incubated overnight at 37 C to allow cell attachment to the well bottom, followed by the transfer of 23 nL compound or DMSO vehicle by a pintool work station (Kalypsys , San Diego, CA). After the assay plates were incubated for 1 hr at 37 C and 5% CO2, fluorescence intensities in the assay plates were measured by an Envision (PerkinElmer, Shelton, CT) plate reader using three labels for measuring blue, green and red fluorescence at […] 460, 535 and 590 nm respectively.", "values": [{"smiles": "CC(C)(C)NC(=O)[C@@H]1C[C@@H]2CCCC[C@@H]2CN1C[C@@H](O)[C@H](Cc1ccccc1)NC(=O)[C@H](CC(N)=O)NC(=O)c1ccc2ccccc2n1", "Potency": "inactive"}, {"smiles": "Cc1onc(-c2c(Cl)cccc2Cl)c1C(=O)N[C@@H]1C(=O)N2[C@@H]1SC(C)(C)[C@@H]2C(=O)O", "Potency": "inactive"}, {"smiles": "c1cc(C(c2ccc(OCC3CO3)cc2)c2ccc(OCC3CO3)cc2)ccc1OCC1CO1", "note": "(stereo not given)", "Potency": "inactive"}, {"smiles": "N/C(=N\\N=C\\c1ccc(Cl)cc1)N/N=C/c1ccc(Cl)cc1", "Potency": "inactive"}, {"smiles": "C/C=C1/C(=O)C[C@H]2[C@@H]3CCC4=CC(=O)CC[C@]4(C)[C@H]3CC[C@]12C", "Potency": "inactive"}, {"smiles": "Nc1ccccc1O", "Potency": "inactive"}, {"smiles": "Cc1cc2c(cc1C(F)(F)F)N(C(=O)Nc1ccc(Oc3cccnc3C)nc1)CC2", "Potency": "inactive"}, {"smiles": "Cc1cccc(CN2CCN(C(c3ccccc3)c3ccc(Cl)cc3)CC2)c1", "note": "(stereo not given)", "fluorescence, % of fluorescent control": "-0.0938% [at 18.6 µM] (inactive)"}, {"smiles": "Clc1ccccc1C(c1ccccc1)(c1ccccc1)n1ccnc1", "Potency": "inactive"}, {"smiles": "CCc1cc(Cc2cc(CC)cc(C(C)(C)C)c2O)c(O)c(C(C)(C)C)c1", "Potency": "inactive"}, {"smiles": "N#CSc1ccc(N)c([N+](=O)[O-])c1", "Potency": "inactive"}, {"smiles": "O=C(Nc1ccc(Oc2ccc(Cl)cc2)c(Cl)c1)c1cc(I)cc(I)c1O", "Potency": "inactive"}, {"smiles": "CCCC(c1cc(C(C)(C)C)c(O)cc1C)c1cc(C(C)(C)C)c(O)cc1C", "Potency": "inactive"}, {"smiles": "CCOC(=O)O[C@H](C)OC(=O)c1ccc2c(c1)cc(C(=O)NC1CCN(C(C)C)CC1)n2Cc1cc(-c2ccc(Cl)s2)on1", "Potency": "inactive"}, {"smiles": "Cc1ccc(-n2nc(C(C)(C)C)cc2NC(=O)Nc2ccc(OCCN3CCOCC3)c3ccccc23)cc1", "Potency": "inactive"}, {"smiles": "[O-][n+]1ccccc1SSc1cccc[n+]1[O-]", "Potency": "inactive"}, {"smiles": "CC[C@H]1O[C@]2(CC[C@@H]1C)C[C@@H]1C[C@@H](C/C=C(\\C)C[C@@H](C)/C=C/C=C3\\CO[C@@H]4[C@H](O)C(C)=C[C@@H](C(=O)O1)[C@]34O)O2", "Potency": "inactive"}, {"smiles": "CCCC1O[C@@H]2C[C@H]3[C@@H]4CCC5=CC(=O)C=C[C@]5(C)[C@H]4[C@@H](O)C[C@]3(C)[C@]2(C(=O)CO)O1", "note": "(stereo not given in full)", "Potency": "inactive"}, {"smiles": "CCCCCCCCCCCCCCCCCC[N+](C)(C)C", "Potency": "inactive"}, {"smiles": "COc1ccc(C(=O)/C(Br)=C\\C(=O)O)cc1", "Potency": "inactive"}, {"smiles": "CCc1cc(Cc2cc(CC)c(N)c(CC)c2)cc(CC)c1N", "Potency": "inactive"}, {"smiles": "Oc1ccc2c(c1)-c1ccccc1C2", "Potency": "inactive"}, {"smiles": "CCCN(CCC)C(=O)C(CCC(=O)OCCCN1CCN(CCOC(=O)Cc2c(C)n(C(=O)c3ccc(Cl)cc3)c3ccc(OC)cc23)CC1)NC(=O)c1ccccc1", "note": "(stereo not given)", "Potency": "inactive"}, {"smiles": "[Cl][Au]([Cl])[Cl]", "Potency": "inactive"}, {"smiles": "CN(C)[C@@H]1C(=O)C(C(N)=O)=C(O)[C@@]2(O)C(=O)C3=C(O)c4c(O)ccc(Cl)c4[C@@H](O)[C@H]3C[C@@H]12", "Potency": "inactive"}, {"smiles": "Clc1ccc2cc3ccccc3cc2c1", "Potency": "inactive"}, {"smiles": "CCN(CC)CCCC(C)Nc1c2ccc(Cl)cc2nc2ccc(OC)cc12", "note": "(stereo not given)", "Potency": "15.8 µM [fluorescent] (active)"}, {"smiles": "CCCCCCCCCCCC[N+](C)(C)CCCCCCCCCCCC", "Potency": "inactive"}, {"smiles": "Cc1[nH]nc2c1N=C(c1ccccc1Cl)c1cc([N+](=O)[O-])ccc1N2", "Potency": "inactive"}, {"smiles": "CCCCN1CCCC[C@H]1C(=O)Nc1c(C)cccc1C", "Potency": "inactive"}, {"smiles": "Oc1ccc2cc(SSc3ccc4cc(O)ccc4c3)ccc2c1", "Potency": "inactive"}, {"smiles": "CO[Si](CCCNc1ccccc1)(OC)OC", "Potency": "inactive"}, {"smiles": "NNc1nc(-c2ccc(N)cc2)cs1", "Potency": "inactive"}, {"smiles": "CC1=C(C(=O)OC(C)C)C(c2cccc([N+](=O)[O-])c2)C(C(=O)OC2CN(C(c3ccccc3)c3ccccc3)C2)=C(N)N1", "note": "(stereo not given)", "Potency": "inactive"}, {"smiles": "O=c1cccccc1O", "Potency": "inactive"}, {"smiles": "Oc1ccc(C2(c3ccc(O)cc3)CC3CC2C2CCCC32)cc1", "note": "(stereo not given)", "Potency": "inactive"}, {"smiles": "NC(=O)N1C(=O)C(C(=O)c2cc(Cl)cs2)c2cc(F)c(Cl)cc21", "note": "(stereo not given)", "Potency": "inactive"}, {"smiles": "O=C1C=CC(=O)N1", "Potency": "inactive"}, {"smiles": "CCOc1nc2cccc(C(=O)OC(C)OC(=O)OC3CCCCC3)c2n1Cc1ccc(-c2ccccc2-c2nn[nH]n2)cc1", "note": "(stereo not given)", "Potency": "inactive"}, {"smiles": "C[C@@H](NCCCc1cccc(C(F)(F)F)c1)c1cccc2ccccc12", "Potency": "inactive"}]}]}
